Holding throughout (assay): NCI-60 one-dose screen, 48 h (100 = growth as untreated, 0 = no growth, -100 = all killed)
Holding throughout (conditions): 10 µM unless noted

Experiment [1] concerns T-47D breast.
In experiment [2] the test system is BT-549 breast.
In experiment [3] the test system is MDA-MB-435 melanoma.
For experiment [4], the system named is SW-620 colon.
For experiment [5], the system named is MCF7 breast.
Experiment [6] concerns HCC-2998 colon.
Experiment [7] has as its system KM12 colon.
Experiment [8] relates to HCT-116 colon.

The panel holds about 83,000 compounds, 20% with a hit somewhere; the sample as a whole holds those more often.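 For each line, cells grew in 96-well plates with the test compound present at a single concentration for 48 hours.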 Values without a mark were called inactive. Calls of active or inactive are those of the source. How the source made its calls: active means growth percent below 10; inactive means the rest.

Turning to `COc1ccc(S(=O)(=O)NCCCNc2nccc(-n3cnc4ccccc43)n2)cc1`, the growth in experiment [1] was 66.3%; in experiment [2], 92.9%; in experiment [3], 98.7%; in experiment [4], 104%; in experiment [5], 85.1%; in experiment [6], 111%. The growth in experiment [7] was 84.1%.
`COc1ccccc1N1CCN(C2=NN=C(c3cccc(Cl)c3)c3ccccc3C2)CC1`: the growth in experiment [1] was 52.5%; in experiment [2] it was 50.5%; in experiment [3], -3.46% (active); in experiment [4] it was 20.9%; in experiment [5], 17.4%; in experiment [6], 8.13% (active). For the same molecule, the growth in experiment [7] was 6.16% (active).
`C#CCOc1ccc(C(Nc2ccc(OC)cc2)c2nnnn2C2CCCCC2)cc1` (stereo unspecified): the growth in experiment [1] was 94.1%; in experiment [2], 99.6%; in experiment [3], 101%; in experiment [4] it was 98.3%; in experiment [5], 91.7%; in experiment [8], 88.7%. In addition, the growth in experiment [7] was 102%.
Consider `COC(=O)[C@@]1(C)CC[C@]2(C)CC[C@]3(C)C(=CC(=O)[C@@H]4[C@@]5(C)Cc6c(n(CC#CCN7CCN(C)CC7)c7ccccc67)C(C)(C)[C@@H]5CC[C@]43C)[C@@H]2C1`, for which the growth in experiment [1] was 84.8%; in experiment [2] it was 90.5%; in experiment [3], 40.3%; in experiment [4] it was -63.4% (active); in experiment [5] it was -32.4% (active); in experiment [6], 94.8%. Also, in experiment [7], the growth is 52.8%.
On to `C#Cc1ccc(NC(=O)c2ccc(/C=C/C(=O)c3nccn3C)cc2)c(F)c1`, for which the growth in experiment [1] is 14.6%; in experiment [2] it was 40.2%; in experiment [3], 27.9%; in experiment [4] it was 18.9%; in experiment [5] it was 11%; in experiment [6], 82.6%. Moreover, the growth in experiment [7] was 23.5%.
As to `O=C(Cn1cc(CN2C(=O)c3ccc([N+](=O)[O-])cc3C2=O)nn1)Nc1ccc(F)cc1Cl`, the growth in experiment [1] is 95.4%; in experiment [2], 92.4%; in experiment [3] it was 101%; in experiment [4], 99.6%; in experiment [5], 93.3%; in experiment [6], 100%. For the same molecule, the growth in experiment [7] is 105%.
For `COc1cc(-c2nc(SCc3ccc(C)cc3)[nH]c(=O)c2C#N)ccc1OCc1ccccc1`, the growth is 109% in experiment [1]; 156% in experiment [2]; 98.2% in experiment [3]; 107% in experiment [4]; 94.5% in experiment [5]; 117% in experiment [6]. The growth in experiment [7] is 102%.
For `CCOC(=O)CC(=O)CSC1=NC2C(NN1)N(C)C(=O)N2C` (stereo unspecified), the growth in experiment [1] was 31.8%; in experiment [2], 101%; in experiment [3], 94.6%; in experiment [4], 75.8%; in experiment [5], 10.9%; in experiment [6] it was 105%. The growth in experiment [7] was 101%.
For the molecule `CCOC(=O)Nc1cccc(-n2cnc3cc(-c4ccc(O)cc4)ccc32)c1`, the growth in experiment [1] is 12.8%; in experiment [2], 39.3%; in experiment [3] it was -16% (active); in experiment [4] it was 25.5%; in experiment [5], 18.2%; in experiment [6], 30.2%. The growth in experiment [7] is 3.22% (active).
Turning to `CC1OC(O[C@@H]2C(O)C(CO)OC(O[C@H]3COC(O[C@H]4CC[C@]5(C)[C@H]6CC[C@]78OC[C@@]9(CC[C@](C)(C=O)C[C@H]97)[C@H](O)C[C@@]8(C)[C@]6(C)CC[C@H]5C4(C)C)[C@@H](OC4OC(CO)[C@@H](O)[C@@H](O)[C@@H]4O)[C@@H]3O)[C@H]2OC2OC[C@@H](O)[C@@H](O)[C@@H]2O)[C@@H](O)[C@@H](O)[C@H]1O` (stereo partly specified), the growth in experiment [1] was 53.1%; in experiment [2] it was -56.9% (active); in experiment [3], -55.1% (active); in experiment [4], 10%; in experiment [5], 11%; in experiment [7], 23.7%.
Turning to `COc1cc(O)c2c(c1)[C@H]1O[C@@H]1C[C@H](O)[C@H](O)C(=O)/C=C\C[C@H](C)OC2=O`, the growth was 30.1% in experiment [1]; 2.6% (active) in experiment [2]; 19.2% in experiment [3]; 21.8% in experiment [4]; 43.3% in experiment [5]; 65.1% in experiment [6]. In addition, the growth in experiment [7] was 90.4%.
Consider `C#C[C@]1(O)CC[C@H]2[C@@H]3CC=C4c5sc(Nc6cc(Cl)ccn6)nc5CC[C@]4(C)[C@H]3CC[C@@]21C`, for which the growth was 36.6% in experiment [1]; 20% in experiment [2]; -61.6% (active) in experiment [3]; -1.44% (active) in experiment [4]; -64% (active) in experiment [5]; 14.4% in experiment [8]. In addition, the growth in experiment [7] is -0.602% (active).
Regarding `O=C1CC2(CCOCC2)Oc2ncccc21`, the growth in experiment [1] was 70.6%; in experiment [2], 105%; in experiment [3], 81.2%; in experiment [4], -54.6% (active); in experiment [5] it was 12.7%; in experiment [6], 25.1%. For the same molecule, the growth in experiment [7] is 12.1%.
For the molecule `CC1OC(O[C@@H]2[C@H](O)C(CO)OC(O[C@H]3COC(O[C@H]4CC[C@]5(C)[C@H]6CC[C@]78OC[C@@]9(CCC(C)(C)C[C@H]97)[C@H](O)C[C@@]8(C)[C@]6(C)CC[C@H]5C4(C)C)[C@@H](OC4OC(CO)[C@@H](O)[C@@H](O)[C@@H]4O)[C@@H]3O)[C@H]2OC2OC[C@@H](O)[C@@H](O)[C@@H]2O)[C@@H](O)[C@@H](O)[C@H]1O` (stereo partly specified), the growth in experiment [1] is -54.6% (active); in experiment [2], -69.2% (active); in experiment [3], -82.8% (active); in experiment [4], -75.9% (active); in experiment [5], -55.9% (active); in experiment [8], -80.1% (active). Moreover, the growth in experiment [7] was -51.9% (active).
Turning to `N/C(=N\c1nc2c(Cl)cccc2s1)C(Cl)(Cl)Cl`, the growth was 42.4% in experiment [1]; 111% in experiment [2]; 89.1% in experiment [3]; 82.5% in experiment [4]; 49.3% in experiment [5]; 72.9% in experiment [6]. For the same molecule, the growth in experiment [7] is 41.5%.
In the case of `CCCC(=O)NC(c1cccnc1)c1ccc2c(C)ccnc2c1O` (stereo unspecified), the growth was 20.7% in experiment [1]; 26.2% in experiment [2]; 30.6% in experiment [3]; 28.6% in experiment [4]; -2.74% (active) in experiment [5]; 24% in experiment [6]. Besides, the growth in experiment [7] is 20%.
Take `CC[C@H](C)[C@H]1NC(=O)[C@@H]([C@H](O)C(C)C)NC(=O)[C@@H](C)N(C)C(=O)[C@H](C)N(C)C(=O)[C@H](CC(C)C)NC(=O)[C@H](CC(C)C)N(C)C(=O)[C@H](C)N(C)C1=O`: the growth is -6.92% (active) in experiment [1]; -4.47% (active) in experiment [2]; 5.17% (active) in experiment [3]; 5.6% (active) in experiment [4]; 1.66% (active) in experiment [5]; 2.12% (active) in experiment [6]. The growth in experiment [7] was 16%.
Regarding `CC(=O)Nc1ccc(C)c(Nc2cc(-c3ccc(-n4cccn4)cc3)[nH]n2)c1`, the growth is 53% in experiment [1]; 30.4% in experiment [2]; -26.4% (active) in experiment [3]; 31.5% in experiment [4]; 23.4% in experiment [5]; 83.2% in experiment [6]. Besides, the growth in experiment [7] was 30.8%.
For the molecule `COc1ccc(/C=C/C(=O)c2nnn(-c3ccc(C(=O)O)cc3)c2C)cc1OC`, the growth in experiment [1] was 96.8%; in experiment [2], 95.7%; in experiment [3], 101%; in experiment [4], 110%; in experiment [5] it was 86.3%; in experiment [6], 106%. The growth in experiment [7] is 101%.
For the molecule `CNC(=O)c1cc(N2CCc3cc(NC(=O)Nc4ccc(Cl)c(Cl)c4)ccc32)ccn1`, the growth in experiment [1] is 63.4%; in experiment [2] it was 77%; in experiment [3], 84.2%; in experiment [4] it was 114%; in experiment [5] it was 63.3%; in experiment [6] it was 98%. In experiment [7], the growth is 30.4%.
As to `O=C1[C@@H]2Cc3c([nH]c4ccccc34)[C@H](c3c(Cl)cccc3Cl)N2C(=O)CN1C1CCN(Cc2ccccc2)CC1`, the growth in experiment [1] was 76.8%; in experiment [2] it was 29.4%; in experiment [3] it was -61.8% (active); in experiment [4], 10.6%; in experiment [5], 1.17% (active); in experiment [6] it was 10.6%. For the same molecule, the growth in experiment [7] was 30.2%.
For the molecule `CCNC(=NCCCN(C)C)N/C(N)=N/c1nc2ccccc2s1`, the growth in experiment [1] was 94.7%; in experiment [2] it was 97.1%; in experiment [3], 93.8%; in experiment [4], 103%; in experiment [5] it was 82.8%; in experiment [7] it was 93.9%.
Turning to `COc1ccc(N2C(=O)c3cc(OC)c(OC)cc3NC2SCc2ccccc2)cc1` (stereo unspecified), the growth in experiment [1] is 98.5%; in experiment [2] it was 106%; in experiment [3], 107%; in experiment [4] it was 114%; in experiment [5], 96.3%; in experiment [7], 108%.
Consider `CCCCCCCCCC[C@@H](C)[C@@H]1CC(=O)N[C@H]([C@@H](C)O)C(=O)N[C@@H](C)C(=O)N[C@H](C)C(=O)N[C@@H](CCC(N)=O)C(=O)N[C@H](Cc2ccc(O)cc2)C(=O)N[C@@H](C(C)CC)C(=O)O1` (stereo partly specified), for which the growth in experiment [1] is 28%; in experiment [2], 72.1%; in experiment [3], 75.3%; in experiment [4], 81.9%; in experiment [5] it was 38.9%; in experiment [6], 68.3%. The growth in experiment [7] was 81.4%.
As to `COc1ccc(N2CCN(C(=O)CSc3ccc(-c4nc5cc(C)c(C)cc5[nH]4)cn3)CC2)cc1`, the growth in experiment [1] was 21.5%; in experiment [2], 32.9%; in experiment [3], 73.1%; in experiment [4] it was 85.5%; in experiment [5] it was 42.8%; in experiment [6] it was 94.2%. Further, the growth in experiment [7] is 53.2%.
In the case of `COc1cc(/C=N/Nc2ccnc3cc(Cl)ccc23)cc(OC)c1O`, the growth is -56.5% (active) in experiment [1]; 103% in experiment [2]; -85.9% (active) in experiment [3]; -30.4% (active) in experiment [4]; -72.3% (active) in experiment [5]; -81.9% (active) in experiment [6]. In addition, the growth in experiment [7] was -53.8% (active).
Regarding `CC(C)C(=O)Nc1ccc(-c2nc(-c3cccc(O)c3)c(-c3ccnc(Br)c3)[nH]2)cc1`, the growth was 7.84% (active) in experiment [1]; 60.5% in experiment [2]; 43.2% in experiment [4]; 11.7% in experiment [5]; 53.4% in experiment [8]; 67.9% in experiment [6].
On to `Clc1ccc(-c2nc3ccc(/C(=N\N=C\c4ccccc4)c4ccccc4)cc3[nH]2)cc1`, for which the growth in experiment [1] is 70.7%; in experiment [2], 92.5%; in experiment [3], 88.9%; in experiment [4], 91.2%; in experiment [5] it was 78.3%; in experiment [6], 103%. Also, in experiment [7], the growth is 82.3%.
Turning to `CS(=O)c1nccc(-c2c(-c3ccc(F)c(OCc4ccc(F)cc4)c3)nc3sccn23)n1` (stereo unspecified), the growth was -37.3% (active) in experiment [1]; 102% in experiment [2]; 100% in experiment [3]; 73% in experiment [4]; -50.1% (active) in experiment [5]; 10.2% in experiment [6]. Besides, the growth in experiment [7] is 54.5%.
For `O=C1c2c(O)cc(O)cc2O[C@@H](c2ccc(O)cc2)[C@@H]1c1c(O)cc(O)c2c(=O)cc(-c3ccc(O)c(O)c3)oc12`, the growth in experiment [1] was 105%; in experiment [2] it was 98.3%; in experiment [3], 110%; in experiment [4] it was 107%; in experiment [5], 99.9%; in experiment [6] it was 111%. Also, the growth in experiment [7] is 97.1%.

Source of the values: PubChem BioAssay (NCI).
